Experimental findings from PubChem BioAssay (EPA / NIEHS) are described below.

Several values for one entry are separate records, joined by “and”; a condition that tells them apart may be missing. Equal values may be shown once. Results filed as inconclusive are left out. Where a structure was tested more than once in an assay, its records may differ in their call. Activity calls are given as the source filed them. Rule for the calls, unless noted: active = hit-call score of the fitted dose curve at least 0.9, where 1 is the maximum; inactive = score below 0.9.

Assay [1] can be described thus: CCTE_Shafer_MEA_dev_active_electrodes_number: CCTE's Neural Network Formation Assay for Number of Active Electrodes, Shafer Lab (AID 2284040; active = hit-call score of the fitted dose curve at least 0.9, where 1 is the maximum;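 for AC50: potency for loss of active electrodes versus DMSO so lower counts are hits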). The procedure, abridged: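 Primary rat cortical neurons on 16-electrode MEA wells, exposed from day 0 through day 12 with compound renewed at DIV 5 and 9 feeds. Active electrodes (mean firing ≥5 spikes/min) counted at DIV 5, 7, 9, 12; trapezoidal AUC across days, loss-of-signal versus DMSO.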

A short description of assay [2]: CCTE_Shafer_MEA_dev_burst_rate: CCTE's Neural Network Formation Assay for Burst Rate, Shafer Lab (AID 2284042).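 For AC50: potency for loss of burst rate below DMSO control.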 The procedure, abridged: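 Cells plated, treated day 0; recorded DIV 5, 7, 9, 12; fed and re-treated DIV 5, 9. Endpoint: bursts per recording time, active-electrode well mean, trapezoidal AUC, fitted in decreasing direction against DMSO baseline.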
Assay [3] in a line: CCTE_Shafer_MEA_dev_bursting_electrodes_number: CCTE's Neural Network Formation Assay for Number of Bursting Electrodes, Shafer Lab (AID 2284043; active = hit-call score of the fitted dose curve at least 0.9, where 1 is the maximum;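 for AC50: potency is for loss of bursting electrodes relative to DMSO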). A digest of the protocol:
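Read-out is the per-well number of electrodes bursting at least once every 2 minutes, recorded on days 5, 7, 9 and 12 and collapsed by trapezoidal area under the curve. Cultures were primary rat cortical neurons on MEA plates, treated continuously from plating.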

Assay [4] can be described thus: CCTE_Shafer_MEA_dev_per_burst_interspike_interval: CCTE's Neural Network Formation Assay for Burst Interspike Interval, Shafer Lab (AID 2284044).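 For AC50: potency for a decrease of within-burst interspike interval below DMSO level.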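 Note: mean spike spacing inside bursts as AUC over recordings on days 5 7 9 12.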 A digest of the protocol:
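Spontaneous activity of maturing rat cortical networks is recorded on DIV 5, 7, 9 and 12 under chronic compound exposure beginning at plating. Endpoint: burst interspike interval well-mean, collapsed into trapezoidal AUC and fitted in the negative direction relative to DMSO.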

Assay [5] is described as follows: CCTE_Shafer_MEA_dev_burst_duration_mean: CCTE's Neural Network Formation Assay for Mean Burst Duration, Shafer Lab (AID 2284045).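 For AC50: curve fitted for loss meaning shorter burst duration than DMSO.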 The procedure, abridged: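 Read-out: average first-to-last-spike interval within single-electrode bursts, averaged over bursting electrodes per well, then summarised as area under the curve across days 5, 7, 9 and 12. Developing rat cortical networks were exposed from day 0.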

A short description of assay [6]: CCTE_Shafer_MEA_dev_interburst_interval_mean: CCTE's Neural Network Formation Assay for Mean Interburst Interval, Shafer Lab (AID 2284046).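 Note: curve fitted for decrease in interburst interval relative to DMSO.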 The procedure, abridged: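 Developing rat cortical networks on 48-well MEAs receive compound from the day of plating. Burst intervals from each active electrode are averaged per well, and AUC over the recording days is fitted in the negative direction against DMSO.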

The nature of assay [7]: CCTE_Shafer_MEA_dev_inter_network_spike_interval_mean: CCTE's Neural Network Formation Assay for Mean Inter-network Spike Interval, Shafer Lab (AID 2284047).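 For AC50: potency for a decrease in mean inter-network spike interval below DMSO.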 A digest of the protocol: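 Rat cortical cultures, 1.5 x 10^5 cells/well on 48-well MEA plates; continuous exposure days 0–12, medium and compound refreshed DIV 5, 9. Mean time between consecutive network-spike peaks; AUC across DIV 5/7/9/12; DMSO baseline, negative fitting direction.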

Assay [8] in a line: CCTE_Shafer_MEA_dev_network_spike_number: CCTE's Neural Network Formation Assay for Number of Network Spikes, Shafer Lab (AID 2284048).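 For AC50: fit as a loss of signal meaning fewer network spikes than DMSO.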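 Note: synchronized bursts across electrodes counted on days 5 7 9 12 and integrated as AUC.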 The procedure, abridged: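 Developing networks of primary rat cortical neurons are treated over 12 days starting at plating, with media and compound fully replaced on DIV 5 and 9. Network spike counts from four recording days are integrated as trapezoidal AUC.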

The nature of assay [9]: CCTE_Shafer_MEA_dev_network_spike_peak: CCTE's Neural Network Formation Assay for Mean Number of Electrodes in Network Spike, Shafer Lab (AID 2284049).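 For AC50: fitted for loss of signal meaning fewer electrodes in network spikes than DMSO.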 A digest of the protocol:
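Rat cortical primary culture, 1.5 x 10^5 cells/well, 48-well MEA (16 electrodes/well). Dosing day 0 through DIV 12, full media/compound exchange DIV 5, 9. AxIS adaptive spike detection; AUC over days 5/7/9/12; loss-of-signal vs DMSO.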

Assay [10] can be described thus: CCTE_Shafer_MEA_dev_spike_duration_mean: CCTE's Neural Network Formation Assay for Mean Spike Duration, Shafer Lab (AID 2284051).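 For AC50: potency for a decrease in mean network spike duration versus DMSO.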 A digest of the protocol: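 Readout is the average length of network spikes, clustered firing across electrodes, summed over DIV 5, 7, 9 and 12 as area under the curve. Neurons from rat cortex developed networks on MEA plates under continuous 12-day exposure.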

Assay [11] is described as follows: CCTE_Shafer_MEA_dev_network_spike_duration_std: CCTE's Neural Network Formation Assay for Standard Deviation of Network Spike Duration, Shafer Lab (AID 2284052).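 Note: hits are decreases in network spike duration SD versus DMSO vehicle.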 The procedure, abridged:
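Read-out is the trapezoidal area-under-the-curve across recordings made on days 5, 7, 9 and 12, fitted in the negative direction against DMSO baseline. Neurons were primary rat cortical cells treated from day 0, with treatment renewed at each feed.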

Assay [12] in a line: CCTE_Shafer_MEA_dev_per_network_spike_spike_number_mean: CCTE's Neural Network Formation Assay for Mean Number of Spikes in a Network Spike, Shafer Lab (AID 2284053).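 For AC50: fitted as decrease in spikes per network spike relative to DMSO.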 The procedure, abridged: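 Continuous twelve-day exposure of developing rat cortical networks grown over 16 microelectrodes per well; spontaneous firing is captured at four time points, and the per-network-spike spike number is integrated over development by trapezoidal AUC.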

Assay [13] is described as follows: CCTE_Shafer_MEA_dev_per_network_spike_spike_percent: CCTE's Neural Network Formation Assay for Percent of Spikes in a Network Spike, Shafer Lab (AID 2284054). The procedure, abridged: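 Rat primary cortical cultures, 1.5 x 10^5 cells/well on MEA. Continuous compound exposure d0–12, medium/compound renewed DIV 5, 9. Network-spike spike % (0.05 s peak window), AUC over 4 recordings, DMSO baseline.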

Assay [14] in a line: CCTE_Shafer_MEA_dev_LDH: CCTE's Lactate Dehydrogenase Assay for Cytotoxicity in the Neural Network Formation Assay, Shafer Lab (AID 2284068; active = hit-call score of the fitted dose curve at least 0.9, where 1 is the maximum;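 note: exposure for twelve days from plating with re-dosing on DIV 5 and 9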). The procedure, abridged: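 Cytotoxicity companion to network-formation recordings: rat cortical neurons received compound over 12 days of development, re-dosed at DIV 5 and 9 feeds. Viability was inferred from LDH enzyme activity relative to DMSO.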

Assay [15] addresses Estrogen receptor (Homo sapiens) (UniProt P03372). Kind of assay: CCTE_Deisenroth_AIME_384WELL_LUC_Shift: CCTE's 384-well Estrogen Receptor Transactivation Assay with AIME metabolic competence data shift (ERTA luciferase; difference in metabolism positive and negative), Deisenroth Lab (AID 2284041).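 Note: shift is response with S9 minus without S9 so positive means metabolism raised ER signal.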 A digest of the protocol: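 Test chemicals (0.002–200 uM, 10-point) were pre-incubated 2 h with alginate microspheres containing phenobarbital/beta-naphthoflavone-induced male Sprague Dawley rat liver S9 or water, then medium was transferred to VM7Luc4E2 cells for 24 h luciferase readout; shift = S9-positive minus S9-negative normalized response.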

The nature of assay [16]: UKN5_HCS_SBAD2_cell_viability: Viability Assessment in the University of Konstanz (UKN) Leist Lab Neurite Outgrowth Assay in human iPSC-derived immature Dorsal Root Ganglia Neurons (UKN5) (AID 2284056). The procedure, abridged: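 iPSC-derived immature peripheral neurons (SBAD2) seeded on Matrigel with CHIR99021, SU5402 and DAPT, dosed 1 h later for 24 h. Viability from Hoechst H-33342 and calcein-AM live staining, high-content imaging; bidirectional fit versus DMSO.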

The nature of assay [17]: UKN5_HCS_SBAD2_neurite_outgrowth: University of Konstanz (UKN) Leist Lab Neurite Outgrowth Assay in human iPSC-derived immature Dorsal Root Ganglia Neurons (UKN5) (AID 2284070). The conditions noted are these: actives raise or lower the signal. The procedure, abridged: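 Read-out: calcein-AM-stained neurite area by high-content imaging, Hoechst H-33342 for viability, after 24 h exposure of iPSC-derived immature dorsal root ganglia neurons. Activity fitted in both directions relative to DMSO baseline.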

Assay [18] can be described thus: CCTE_Shafer_MEA_acute_AB: CCTE's Alamar Blue Assay for Cytotoxicity in the Neural Acute Assay, Shafer Lab (AID 2284069; active = hit-call score of the fitted dose curve at least 0.9, where 1 is the maximum;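 note: active compounds lower the viability signal compared with DMSO wells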). The procedure, abridged:
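Metabolic activity in chemically exposed rat cortical neurons (MEA cultures, day 13/15 post-plating) measured via CellTiter Blue resazurin reduction, 544/590 nm fluorescence; fitted relative to DMSO, with signal loss indicating reduced viability.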

Chain of Estrogen receptor (Homo sapiens) (P03372 whole entry, looked up): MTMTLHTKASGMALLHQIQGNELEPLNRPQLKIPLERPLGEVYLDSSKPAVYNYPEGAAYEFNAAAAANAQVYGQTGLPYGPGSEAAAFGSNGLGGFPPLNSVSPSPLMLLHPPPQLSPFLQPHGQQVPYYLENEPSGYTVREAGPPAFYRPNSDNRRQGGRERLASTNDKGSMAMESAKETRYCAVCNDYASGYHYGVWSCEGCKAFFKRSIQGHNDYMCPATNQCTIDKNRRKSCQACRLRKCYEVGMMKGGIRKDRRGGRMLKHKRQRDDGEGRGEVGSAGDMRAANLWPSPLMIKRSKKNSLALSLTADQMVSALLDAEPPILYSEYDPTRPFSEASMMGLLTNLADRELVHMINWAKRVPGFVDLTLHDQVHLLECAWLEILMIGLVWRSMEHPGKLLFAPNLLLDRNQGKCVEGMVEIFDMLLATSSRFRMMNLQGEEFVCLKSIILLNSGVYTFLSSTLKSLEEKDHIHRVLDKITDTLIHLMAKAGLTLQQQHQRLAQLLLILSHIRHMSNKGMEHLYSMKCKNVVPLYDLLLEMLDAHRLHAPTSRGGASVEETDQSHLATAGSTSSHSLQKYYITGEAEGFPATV

Consider `FC(F)(F)COC(OCC(F)(F)F)OCC(F)(F)F`, for which the outcome in [1], in assay [2], in assay [3], in [4], in assay [5] and in assay [6] was inactive. The call in [7], in assay [8], in assay [9], in assay [10], in assay [11] and in assay [12] was inactive. For the same compound, the compound was called inactive in assay [13] and in [14].
As to `CC(C)CC(C)O` (configuration not stated), the outcome in [15] was inactive.
`C[C@]12C=CC(=O)C=C1CC[C@H]1[C@@H]3C[C@@H](O)[C@](O)(C(=O)CO)[C@@]3(C)C[C@H](O)[C@@]12F`: the call in [1], in assay [2], in [3], in assay [4], in assay [6] and in [7] was inactive. The call in [8], in assay [10], in assay [11], in assay [12] and in [14] was inactive. The AC50 in [9] is 0.116 µM (active); in [13], 0.57 µM (active).
In the case of `OCCC(F)(F)C(F)(F)C(F)(F)C(F)(F)F`, the result in assay [1], in assay [2], in assay [4], in [5], in assay [6] and in assay [7] was inactive. Moreover, the result in assay [8], in [9], in [10], in assay [11], in assay [12] and in assay [13] was inactive.
In the case of `NNC(=O)c1ccncc1`, the compound was classed as inactive in [1], in [2], in [4], in assay [5], in assay [6] and in [7]. In addition, the call in assay [8], in assay [10], in [11], in assay [12] and in assay [13] was inactive. The half-maximal activity concentration (AC50) was 595 nM (active) in [3] and 2.98 µM (active) in assay [9].
For `Nc1ccn([C@@H]2O[C@H](CO)[C@@H](O)[C@@H]2O)c(=O)n1`, the half-maximal activity concentration (AC50) in assay [1] was 185 nM (active) and 303 nM (active); in assay [2] it was 120 nM (active) and 1.09 µM (active); in assay [3] it was 195 nM (active) and 215 nM (active); in assay [4], 254 nM (active); in [5], 248 nM (active) and 1.85 µM (active); in assay [6], 158 nM (active) and 437 nM (active). The AC50 in assay [7] is 140 nM (active); in assay [8] it was 144 nM (active) and 143 nM (active); in assay [9], 160 nM (active) and 623 nM (active); in [10], 145 nM (active) and 889 nM (active); in assay [11], 65.6 nM (active) and 636 nM (active); in assay [12] it was 118 nM (active) and 206 nM (active). Also, the AC50 in [13] is 179 nM (active) and 84 nM (active); in assay [14], 20.4 µM (active) and 2.69 µM (active); in assay [17], 1.2 µM (active). Moreover, the result in assay [4], in assay [7] and in assay [16] was inactive.
As for `FC(F)(F)C(F)(F)C(F)(F)C(F)(F)C(F)(F)C(F)(F)I`, the compound was called inactive in assay [1], in assay [2], in assay [3], in assay [4], in assay [5] and in [6]. For the same compound, the compound was called inactive in [7], in assay [8], in assay [9], in assay [10], in [11] and in assay [12]. The compound was classed as inactive in assay [13].
On to `CCCC(CCC)C(=O)O`, for which the call in [1], in assay [2], in assay [3], in assay [4], in [5] and in assay [6] was inactive. Moreover, the result in assay [8], in assay [9], in assay [10], in assay [11] and in assay [14] was inactive. Besides, the AC50 in [12] was 576 µM (active); in assay [13], 488 µM (active); in assay [16] it was 5000 µM (active); in assay [17], 5000 µM (active).
Consider `CCN(CC)C(=S)SSC(=S)N(CC)CC`, for which the AC50 in assay [1] was 118 nM (active) and 54.8 nM (active); in [2], 124 nM (active) and 50 nM (active); in assay [3], 108 nM (active) and 46.3 nM (active); in assay [4] it was 157 nM (active) and 39.7 nM (active); in [5], 103 nM (active) and 38.3 nM (active); in assay [6], 200 nM (active) and 55.2 nM (active). For the same compound, the AC50 in assay [7] is 225 nM (active) and 91.6 nM (active); in assay [8], 102 nM (active) and 52.1 nM (active); in assay [9], 110 nM (active) and 50.8 nM (active); in assay [10], 106 nM (active) and 47.6 nM (active); in [11] it was 100 nM (active) and 40.6 nM (active); in assay [12] it was 102 nM (active) and 55.3 nM (active). The AC50 in assay [13] is 161 nM (active) and 86.3 nM (active); in assay [14], 120 nM (active) and 58 nM (active). Moreover, in assay [15], the result was inactive.
Take `CC(C)CCCCCCOC(=O)C1CCCCC1C(=O)OCCCCCCC(C)C` (configuration not stated): the outcome in assay [15] was inactive.
`Cn1cc[nH]c1=S`: the compound was called inactive in assay [1], in assay [2], in assay [3], in assay [4], in assay [5] and in [6]. The result in assay [7], in [8], in assay [9], in assay [10], in [11] and in [12] was inactive. Moreover, the call in [13] was inactive. Further, the AC50 in assay [14] is 46.6 nM (active).
Take `CC[C@H](C)C(=O)O[C@H]1C[C@H](O)C=C2C=C[C@H](C)[C@H](CC[C@@H](O)C[C@@H](O)CC(=O)O)[C@H]21`: the AC50 in assay [1] is 2.28 µM (active); in assay [8] it was 143 nM (active); in assay [9], 3.06 µM (active); in [10], 37 nM (active); in [13], 1.88 µM (active). In addition, the outcome in [2], in assay [4], in assay [5], in assay [6], in assay [7] and in assay [11] was inactive. The result in assay [12] and in [18] was inactive.

The term AC50 denotes the midpoint of the concentration-response curve, whichever way the signal moves.
